Measurements from the supplement of paper PMC11732987, “Enantioselective OTUD7B fragment discovery through chemoproteomics screening and high-throughput optimisation” (Communications Chemistry, 2025).

Columns and labels:
Assay in all cases: log2 ratio of Biotin-Ahx-Ub-VS probe labelling (fragment/DMSO); higher = less target engagement (more negative = stronger competition), active = hit call of the paper (q ≤ 0.05, log2 ratio ≤ -1)
Conditions in all cases: compound concentration: 200 uM; treatment time: 3 h
OTUD6B = biological target: T1, OTUD6B (UniProt Q8N6M0)
T1 sequence (whole entry): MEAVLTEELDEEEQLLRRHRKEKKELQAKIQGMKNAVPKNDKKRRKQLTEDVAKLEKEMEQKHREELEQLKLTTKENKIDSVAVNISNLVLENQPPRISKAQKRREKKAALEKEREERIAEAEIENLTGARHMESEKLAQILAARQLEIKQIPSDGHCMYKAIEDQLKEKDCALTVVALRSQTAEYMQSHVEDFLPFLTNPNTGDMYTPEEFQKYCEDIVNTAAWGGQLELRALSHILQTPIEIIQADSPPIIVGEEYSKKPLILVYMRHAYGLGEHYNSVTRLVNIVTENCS
Outline: (§1)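 Using Biotin-Ahx-Ub-VS at 0.5 µM final for 1 h, DUBs were labelled in HEK293T lysate (495 µg per sample) that had first been treated in triplicate with fragment at 200 µM or vehicle for 3 h. NeutrAvidin enrichment, LysC and trypsin digestion and diaPASEF LC-MS/MS followed. Spectronaut label-free quantities were global-median-normalised. Values are average log2 fragment/vehicle ratios by unpaired t-test, using proteins with ≥2 unique peptides.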

OTUD7B = biological target: T2, OTUD7B (UniProt Q6GQQ9)
T2 sequence (whole entry): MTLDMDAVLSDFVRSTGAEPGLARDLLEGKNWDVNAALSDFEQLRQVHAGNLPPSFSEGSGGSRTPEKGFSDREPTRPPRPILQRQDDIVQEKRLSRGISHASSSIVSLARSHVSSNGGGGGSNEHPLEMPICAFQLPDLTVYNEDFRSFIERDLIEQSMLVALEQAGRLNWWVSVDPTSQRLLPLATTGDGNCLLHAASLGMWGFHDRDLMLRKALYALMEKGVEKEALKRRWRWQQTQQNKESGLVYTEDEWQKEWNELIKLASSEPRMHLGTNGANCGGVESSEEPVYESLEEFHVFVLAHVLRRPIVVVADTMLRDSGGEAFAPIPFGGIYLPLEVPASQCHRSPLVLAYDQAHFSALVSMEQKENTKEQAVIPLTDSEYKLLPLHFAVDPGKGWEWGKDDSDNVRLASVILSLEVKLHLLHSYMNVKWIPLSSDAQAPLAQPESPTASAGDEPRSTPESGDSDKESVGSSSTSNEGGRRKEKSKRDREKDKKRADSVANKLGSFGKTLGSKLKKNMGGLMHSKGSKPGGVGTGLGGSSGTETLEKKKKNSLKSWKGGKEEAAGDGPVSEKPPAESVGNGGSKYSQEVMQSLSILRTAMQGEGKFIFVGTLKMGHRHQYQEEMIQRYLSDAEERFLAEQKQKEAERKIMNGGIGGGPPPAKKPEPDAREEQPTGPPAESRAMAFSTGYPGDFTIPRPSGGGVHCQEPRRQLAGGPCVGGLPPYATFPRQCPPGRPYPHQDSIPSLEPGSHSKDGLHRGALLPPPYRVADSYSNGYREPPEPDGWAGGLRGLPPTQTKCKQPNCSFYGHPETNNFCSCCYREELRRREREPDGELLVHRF
Outline: as §1

PRPF8 = PRPF8 (UniProt Q6P2Q9)
Outline: as §1

PSMD7 = biological target: T3, PSMD7 (UniProt P51665)
T3 sequence (whole entry): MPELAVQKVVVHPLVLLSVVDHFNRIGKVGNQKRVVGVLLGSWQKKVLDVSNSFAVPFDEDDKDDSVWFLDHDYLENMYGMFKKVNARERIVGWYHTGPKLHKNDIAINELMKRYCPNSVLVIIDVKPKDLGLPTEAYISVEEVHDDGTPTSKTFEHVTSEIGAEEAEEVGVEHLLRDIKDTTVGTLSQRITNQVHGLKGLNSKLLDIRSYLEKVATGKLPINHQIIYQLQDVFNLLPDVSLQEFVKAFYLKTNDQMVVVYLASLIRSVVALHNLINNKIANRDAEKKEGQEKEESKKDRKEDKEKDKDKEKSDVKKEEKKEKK
Outline: as §1

UCHL1 = UCHL1 (UniProt P09936)
Outline: as §1

UCHL3 = biological target: T4, UCHL3 (UniProt P15374)
T4 sequence (whole entry): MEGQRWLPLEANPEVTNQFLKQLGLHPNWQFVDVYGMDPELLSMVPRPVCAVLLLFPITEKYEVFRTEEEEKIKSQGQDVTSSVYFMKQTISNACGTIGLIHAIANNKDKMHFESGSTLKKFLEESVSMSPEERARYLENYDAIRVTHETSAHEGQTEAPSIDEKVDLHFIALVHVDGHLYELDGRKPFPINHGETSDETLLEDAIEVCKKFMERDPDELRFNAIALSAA
Outline: as §1

UCHL5 = biological target: T5, UCHL5 (UniProt Q9Y5K5)
T5 sequence (whole entry): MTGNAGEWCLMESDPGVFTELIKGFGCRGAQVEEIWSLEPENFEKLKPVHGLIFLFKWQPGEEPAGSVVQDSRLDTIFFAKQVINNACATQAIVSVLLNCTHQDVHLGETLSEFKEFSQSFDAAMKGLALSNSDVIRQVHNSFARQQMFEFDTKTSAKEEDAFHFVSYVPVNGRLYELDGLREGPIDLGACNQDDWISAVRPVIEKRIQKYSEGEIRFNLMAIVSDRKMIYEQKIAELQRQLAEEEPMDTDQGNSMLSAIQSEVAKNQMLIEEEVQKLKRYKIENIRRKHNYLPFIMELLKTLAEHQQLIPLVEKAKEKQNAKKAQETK
Outline: as §1

USP10 = USP10 (UniProt Q14694)
Outline: as §1

USP15 = biological target: T6, USP15 (UniProt Q9Y4E8)
T6 sequence (whole entry): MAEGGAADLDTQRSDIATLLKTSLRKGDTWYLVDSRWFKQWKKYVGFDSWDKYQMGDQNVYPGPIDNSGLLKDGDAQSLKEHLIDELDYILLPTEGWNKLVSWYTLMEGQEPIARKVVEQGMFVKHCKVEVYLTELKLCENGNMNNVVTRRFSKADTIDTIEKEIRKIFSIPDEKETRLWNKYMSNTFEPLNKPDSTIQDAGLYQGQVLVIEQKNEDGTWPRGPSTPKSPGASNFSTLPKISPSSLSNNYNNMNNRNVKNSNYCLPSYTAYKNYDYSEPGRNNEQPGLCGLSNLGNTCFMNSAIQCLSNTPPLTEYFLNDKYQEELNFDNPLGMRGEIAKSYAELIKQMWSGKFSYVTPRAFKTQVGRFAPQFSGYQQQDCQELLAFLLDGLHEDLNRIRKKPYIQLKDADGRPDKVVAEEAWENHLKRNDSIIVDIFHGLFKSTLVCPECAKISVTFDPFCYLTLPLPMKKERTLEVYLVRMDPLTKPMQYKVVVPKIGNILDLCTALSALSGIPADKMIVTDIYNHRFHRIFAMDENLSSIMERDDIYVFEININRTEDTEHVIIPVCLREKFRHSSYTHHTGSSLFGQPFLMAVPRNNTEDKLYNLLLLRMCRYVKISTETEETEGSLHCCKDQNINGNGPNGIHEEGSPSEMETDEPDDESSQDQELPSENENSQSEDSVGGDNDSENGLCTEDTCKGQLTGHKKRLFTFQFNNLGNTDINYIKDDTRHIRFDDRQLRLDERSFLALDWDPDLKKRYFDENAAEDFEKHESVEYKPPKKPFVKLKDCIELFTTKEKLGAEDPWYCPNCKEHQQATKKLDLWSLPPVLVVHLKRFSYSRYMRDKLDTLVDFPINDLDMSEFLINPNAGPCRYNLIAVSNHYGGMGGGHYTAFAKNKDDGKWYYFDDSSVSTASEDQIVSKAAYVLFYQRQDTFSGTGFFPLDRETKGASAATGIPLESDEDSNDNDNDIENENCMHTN
Outline: as §1

Measured: log2 ratio of Biotin-Ahx-Ub-VS probe labelling

Sequence of UCHL1 (P09936 whole entry, looked up): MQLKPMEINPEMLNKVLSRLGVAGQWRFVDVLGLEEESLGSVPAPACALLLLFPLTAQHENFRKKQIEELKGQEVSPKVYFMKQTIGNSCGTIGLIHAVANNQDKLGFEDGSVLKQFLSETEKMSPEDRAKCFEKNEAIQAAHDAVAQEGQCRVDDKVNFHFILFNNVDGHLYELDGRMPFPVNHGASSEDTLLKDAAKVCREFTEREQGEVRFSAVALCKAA
Sequence of USP10 (Q14694 whole entry): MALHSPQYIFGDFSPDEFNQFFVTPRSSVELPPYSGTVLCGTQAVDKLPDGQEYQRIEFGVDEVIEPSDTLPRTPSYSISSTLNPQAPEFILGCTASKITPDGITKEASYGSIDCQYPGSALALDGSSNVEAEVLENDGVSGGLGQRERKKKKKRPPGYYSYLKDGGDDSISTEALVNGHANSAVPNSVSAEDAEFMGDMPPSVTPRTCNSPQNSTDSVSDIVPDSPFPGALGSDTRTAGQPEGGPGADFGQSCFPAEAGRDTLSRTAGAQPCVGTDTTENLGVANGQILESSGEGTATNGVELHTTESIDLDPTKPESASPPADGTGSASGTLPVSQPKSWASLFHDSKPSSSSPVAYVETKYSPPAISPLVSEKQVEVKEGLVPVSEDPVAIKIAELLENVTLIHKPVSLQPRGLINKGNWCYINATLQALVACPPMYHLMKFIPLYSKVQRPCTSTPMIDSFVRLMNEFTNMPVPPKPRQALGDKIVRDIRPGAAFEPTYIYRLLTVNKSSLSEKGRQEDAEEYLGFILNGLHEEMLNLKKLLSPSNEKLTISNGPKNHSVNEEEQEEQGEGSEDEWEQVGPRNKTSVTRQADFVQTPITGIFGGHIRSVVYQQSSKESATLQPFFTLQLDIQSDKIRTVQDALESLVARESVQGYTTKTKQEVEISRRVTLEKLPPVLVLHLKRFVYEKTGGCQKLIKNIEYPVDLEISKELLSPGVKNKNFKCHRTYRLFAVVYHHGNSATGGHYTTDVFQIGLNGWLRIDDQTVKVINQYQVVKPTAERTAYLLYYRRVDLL

O=C(CCl)Nc1cc2c(cc1Cl)OCCO2
active: UCHL1 -1.2
inactive: OTUD6B -0.0652 | OTUD7B -0.567 | PRPF8 0.0189 | PSMD7 -0.149 | UCHL3 0.196 | UCHL5 -0.407 | USP10 -0.000247 | USP15 -0.202
